In all, about 290,000 compounds went through this assay and about 800 (0.28%) were called active.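 Rule for the calls: active = fall in fluorescence gain of 50% or more versus controls, with final raw signal at or below 3038400; inconclusive = same 50% fall but final raw signal above 3038400; inactive = fall in fluorescence gain under 50%.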 For the sample, actives were picked, then their nearest neighbours and some compounds at random.

This assay deals with CAAX prenyl protease 2 (Saccharomyces cerevisiae (strain ATCC 204508 / S288c)) (UniProt Q03530). Put plainly: yeast Rce1p protease inhibitors, primary screen, biochemical, fluorescence, cell-free homogeneous (AID 2563). The note with it: yeast membranes, quenched prenylated peptide cleavage fluorescence.
Sequence of CAAX prenyl protease 2 (Saccharomyces cerevisiae (strain ATCC 204508 / S288c)) (Q03530 whole entry, looked up): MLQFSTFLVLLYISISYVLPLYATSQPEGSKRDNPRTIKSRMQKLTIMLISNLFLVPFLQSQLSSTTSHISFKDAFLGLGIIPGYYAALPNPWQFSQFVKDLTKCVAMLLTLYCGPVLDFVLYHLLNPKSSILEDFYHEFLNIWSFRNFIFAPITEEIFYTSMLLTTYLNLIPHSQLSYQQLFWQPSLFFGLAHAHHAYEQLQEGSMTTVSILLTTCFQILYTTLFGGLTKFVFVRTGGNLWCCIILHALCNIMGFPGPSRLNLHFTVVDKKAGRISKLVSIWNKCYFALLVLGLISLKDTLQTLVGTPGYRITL
For the compound `Cc1cccc([C@@H]2[C@@H]3C(=O)N(Cc4ccccc4)C(=O)[C@@H]3[C@]3(Cc4ccc(Cl)cc4)C(=O)N(c4cccc(Cl)c4)C(=O)N23)c1`, the compound was called inactive.

`C=CCNC(=O)C1CC2c3ccccc3C1c1ccccc12` (stereo not given): the compound was classed as inactive. In the case of `CC(=O)c1c(C)oc2ccc(NS(=O)(=O)c3ccccc3)cc12` it was “inactive”. In the case of `CC(=O)c1c(C)oc2ccc(NS(=O)(=O)c3ccc(C(=O)O)cc3)cc12` it was “active”; in that of `COc1ccc(S(=O)(=O)Nc2ccc3oc(C)c(C(C)=O)c3c2)cc1`, “inactive”.

Consider `COc1ccccc1CNC(=O)COn1nnc2ccc(S(=O)(=O)N3CCOCC3)cc21`, for which the compound was classed as inactive. In the case of `CCc1cccc(NC(=O)COC(=O)C2CCN(c3ccc(C(F)(F)F)cn3)CC2)c1` it was “inactive”; in that of `O=C(NCC(c1cccs1)N1CCOCC1)c1cc(Cl)ccc1[N+](=O)[O-]` (stereo not given), “inactive”. In the case of `Cc1ccc(S(=O)(=O)N2CCC(C(=O)NCCC3=CCCCC3)CC2)cc1C` it was “inactive”; in that of `O=C(CCC(=O)c1cccs1)Nc1nc2ccccc2s1`, “inactive”.

For the compound `CC12CCC(=O)N1C(C(=O)Nc1ccc(F)c(F)c1F)CS2` (stereo not given), the compound was called inactive. `COc1cc2ccccc2cc1C(=O)N1CCOCC1`: the result was inactive. In the case of `COc1ccc(S(=O)(=O)NCc2cccnc2)cc1NC(=O)c1ccc(C)cc1` it was “inactive”; in that of `COc1ccc(/C=N/NC(=O)c2ccc(Cl)cc2)cc1COC(C)=O`, “active”; in that of `COc1ccc(/C=N/NC(=O)c2ccccc2)cc1OS(=O)(=O)c1ccccc1`, “inactive”. In the case of `COc1cccc(OCc2cc(/C=N/NC(=O)c3nc(Cl)c(Cl)c(N)c3Cl)ccc2OC)c1` it was “inactive”; in that of `CCOC(=O)N1CCN(C(=O)c2ccccc2SCC(=O)NCC2CCCCC2)CC1`, “inactive”; in that of `COc1ccccc1C(CNC(=O)c1cccc(NS(=O)(=O)c2ccc(Br)cc2)c1)N(C)C` (stereo not given), “inactive”. In the case of `CCOc1ccc(CCNC(=O)CN2C(=O)NC3(CCc4ccccc43)C2=O)cc1OCC` (stereo not given) it was “inactive”; in that of `COc1ccccc1NC(=O)C(C)OC(=O)c1ccc(-n2cnnn2)cc1` (stereo not given), “inactive”; in that of `COc1ccc(C(=NN)c2ccc(OC)cc2)cc1`, “inactive”. As for `CCCCn1c(N)c(N(Cc2ccccc2OC)C(=O)COc2cc(C)ccc2Cl)c(=O)[nH]c1=O`, the result was inactive. In the case of `COc1ccc(NC(=O)CN(C)C(=O)c2n[nH]c3ccccc23)cc1` it was “inactive”; in that of `CCN(CC)c1ccc(S(=O)(=O)N2CCCCC2)cc1NC(=O)C1=COCCO1`, “inactive”. In the case of `CCCCn1c(N)c(N(CC(C)C)C(=O)c2cnc(C)cn2)c(=O)[nH]c1=O` it was “inactive”. In the case of `Cc1cccc(N(Cc2ccccc2)C(=O)c2cc(S(=O)(=O)N3CCOCC3)ccc2F)c1` it was “inactive”. Regarding `Cc1ccc(C)c(NC(=O)COC(=O)Cn2c(C)csc2=O)c1`, the outcome was inactive. In the case of `COc1ccc(-c2ccc3nnc(SCC(=O)Nc4ccc(NC(C)=O)cc4)n3n2)cc1` it was “inactive”; in that of `COc1ccc(C2CC(c3ccccc3)=NN2C(=O)c2ccc(Cl)c([N+](=O)[O-])c2)cc1` (stereo not given), “active”; in that of `COc1ccc(C2CC(c3ccc([N+](=O)[O-])cc3)=NN2C(C)=O)cc1` (stereo not given), “inactive”. In the case of `COc1ccc(C2=NN(C(=O)c3cccnc3)C(c3ccccc3)C2)cc1` (stereo not given) it was “inactive”; in that of `COc1ccc(S(=O)(=O)NCC(c2ccco2)N2CCOCC2)cc1` (stereo not given), “inactive”; in that of `CN1CCN(c2cc3c(cc2F)c(=O)c(C(=O)O)cn3CCF)CC1`, “inactive”. In the case of `CCCCNC(=O)c1cn(CC)c2cc(N3CCN(C(=O)c4ccco4)CC3)c(F)cc2c1=O` it was “inactive”; in that of `CCn1cc(C(=O)NCCO)c(=O)c2cc(F)c(N3CCN(C)CC3)cc21`, “active”. Turning to `COc1ccc(NC(=O)CSc2nnc(Cc3ccccc3)c(=O)n2N)cc1`, the result was inactive. In the case of `Cc1cc(C)c(S(=O)(=O)NCC(c2ccc3c(c2)OCO3)N2CCOCC2)c(C)c1` (stereo not given) it was “inactive”; in that of `COc1ccccc1N(C)S(=O)(=O)c1ccc(Cl)c(C(=O)Nc2ccncc2)c1`, “inactive”; in that of `Nc1nc(NCC(=O)O)nc(N2CCCCCC2)c1[N+](=O)[O-]`, “inactive”.

With `COCCNc1nc(N)c([N+](=O)[O-])c(NCCO)n1`, the result was inactive. In the case of `COCCNc1nc(N)c([N+](=O)[O-])c(N2CCCCCC2)n1` it was “active”; in that of `O=C(NCC1(N2CCCCC2)CCCCC1)c1ccc(NS(=O)(=O)c2ccc(F)cc2)cc1`, “inactive”. In the case of `COc1ccc2oc(C(=O)N(CC(C)C)C3CCS(=O)(=O)C3)c(C)c2c1` (stereo not given) it was “inactive”; in that of `COc1ccc(S(=O)(=O)N2CCCCCC2)cc1C(=O)N(C)Cc1cccc(OC)c1OC`, “inactive”; in that of `Cc1noc(C)c1CSCC(=O)Nc1ccc(Br)cc1Cl`, “inactive”. Regarding `COC(C[C@@H]1O[C@@H]1C(=O)[C@H](C)OCc1ccccc1)OC`, the result was inactive.

For `COC(C/C=C/C(=O)[C@@H](C)OCc1ccccc1)OC`, the outcome was inactive. In the case of `COC(C[C@@H]1O[C@@H]1C(=O)[C@@H](C)OCc1ccccc1)OC` it was “active”; in that of `COc1ccc(/C=N/NC(=O)c2cc(-c3cccc(C)c3)nc3ccccc23)cc1O`, “inactive”; in that of `CCOC(=O)C1CCN(C(=O)COC(=O)C2CCN(S(=O)(=O)c3ccc4c(c3)OCCO4)CC2)CC1`, “inactive”.

`O=C(c1cc(-c2ccc(Cl)s2)nc2ccccc12)N1CCOCC1`: the compound was classed as inactive. In the case of `CN(C(=O)COC(=O)c1cc(-c2ccco2)nc2ccccc12)C1CCS(=O)(=O)C1` (stereo not given) it was “inactive”; in that of `Cc1cc(C)c2nc(-c3ccco3)cc(C(=O)O)c2c1`, “active”; in that of `O=C(Nc1cccc(F)c1)c1cc(-c2ccco2)nc2ccccc12`, “inactive”. In the case of `CCCCC(=O)NNC(=S)NC(=O)C(c1ccccc1)c1ccccc1` it was “inactive”; in that of `CC(C)C(=O)NC(=S)Nc1ccccc1F`, “inactive”.

In the case of `CC(C)C(=O)Nc1cccc(NC(=S)NC(=O)C(c2ccccc2)c2ccccc2)c1`, the compound was classed as active. In the case of `CS(=O)(=O)c1ccc(C(=O)OCC(=O)NNC(=O)COc2ccc(Cl)cc2)cc1` it was “inactive”; in that of `CCC(=O)c1ccc(OCC(=O)OCC(=O)NC2CCCCCC2)cc1`, “inactive”; in that of `Cc1nc2ccccn2c(=O)c1NC(=O)c1cccs1`, “inactive”. In the case of `COc1ccccc1C(=O)Nc1ccccc1C(=O)Nc1ccccc1` it was “inactive”; in that of `COc1ccccc1C(=O)Nc1ccc(Nc2ccccc2)cc1`, “inactive”. In the case of `COc1ccccc1C(=O)NNC(=O)c1ccc(NC(=O)c2ccccc2)cc1` it was “active”; in that of `Cc1nc2ccccc2c(=O)n1-c1ccc(F)c(NC(=O)c2cccs2)c1`, “inactive”; in that of `Cc1cc(C)c(S(=O)(=O)N2CCCC2CNC(=O)c2ccc3c(c2)OCO3)c(C)c1` (stereo not given), “inactive”.
